What all share (test): DAPPL (digital affinity profiling via proximity ligation, sequencing); 10 mM Tris-HCl pH 7.5, 50 mM NaCl, 1 mM DTT, 4% glycerol, room temperature, 30 min; GST-TFs on glutathione beads, 16-mer random dsDNA library, 0.1% formaldehyde crosslink after washing; high values mean tight binding
What all share (settings): protein: recombinant; tags: N-terminal GST; dsDNA, one strand shown

For one test, the target named is T1, ELK4 (Homo sapiens, UniProt P28324-2 1-405).
T1 sequence: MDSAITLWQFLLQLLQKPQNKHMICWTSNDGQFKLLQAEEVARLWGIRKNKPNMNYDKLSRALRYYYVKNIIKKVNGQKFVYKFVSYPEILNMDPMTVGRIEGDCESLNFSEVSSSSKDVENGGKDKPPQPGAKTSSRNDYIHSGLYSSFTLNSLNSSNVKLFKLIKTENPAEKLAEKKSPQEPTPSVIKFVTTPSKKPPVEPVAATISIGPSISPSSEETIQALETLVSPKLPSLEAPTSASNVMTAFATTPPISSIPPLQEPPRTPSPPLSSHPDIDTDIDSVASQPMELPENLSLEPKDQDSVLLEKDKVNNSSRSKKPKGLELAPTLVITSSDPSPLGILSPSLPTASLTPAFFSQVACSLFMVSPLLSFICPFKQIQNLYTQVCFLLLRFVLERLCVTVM
The method in brief:
(§1)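 GST fusions of human transcription factors were expressed in yeast and captured with glutathione beads. Once given DNA barcodes and pooled alongside a tag-only sample, they were incubated for 30 min at room temperature with 200 nmole of a random double-stranded 16-mer DNA library in Tris/NaCl/DTT/glycerol buffer, then washed, crosslinked (0.1% formaldehyde), proximity-ligated, PCR-amplified and sequenced on an Illumina NextSeq500. The binding signal of each hexamer is its read frequency for a factor divided by its frequency for the tag-only sample.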

A further test concerns the target T2, ETV2 (Homo sapiens, UniProt O00321 1-342).
T2 sequence: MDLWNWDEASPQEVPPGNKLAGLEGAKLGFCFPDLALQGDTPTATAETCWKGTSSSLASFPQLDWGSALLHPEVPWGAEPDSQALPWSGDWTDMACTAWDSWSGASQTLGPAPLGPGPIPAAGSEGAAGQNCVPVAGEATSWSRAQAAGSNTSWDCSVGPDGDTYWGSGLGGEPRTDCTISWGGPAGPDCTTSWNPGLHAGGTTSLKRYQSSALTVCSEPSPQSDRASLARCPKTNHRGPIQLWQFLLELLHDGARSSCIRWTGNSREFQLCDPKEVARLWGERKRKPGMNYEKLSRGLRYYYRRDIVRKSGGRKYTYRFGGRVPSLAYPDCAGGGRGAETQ
The method in brief: as §1

The target of another test is T3, ELF3 (Homo sapiens, UniProt P78545 1-371).
T3 sequence: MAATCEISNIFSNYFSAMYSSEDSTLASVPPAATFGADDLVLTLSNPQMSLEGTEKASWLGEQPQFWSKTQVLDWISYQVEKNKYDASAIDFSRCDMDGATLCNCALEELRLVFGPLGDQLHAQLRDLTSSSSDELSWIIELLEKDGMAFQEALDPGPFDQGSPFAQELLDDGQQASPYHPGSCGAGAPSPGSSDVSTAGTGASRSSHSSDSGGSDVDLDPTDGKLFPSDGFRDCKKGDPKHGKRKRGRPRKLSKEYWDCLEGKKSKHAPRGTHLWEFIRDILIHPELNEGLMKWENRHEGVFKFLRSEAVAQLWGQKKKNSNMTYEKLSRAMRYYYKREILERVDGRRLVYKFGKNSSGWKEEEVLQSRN
The method in brief: as §1

A further test concerns the target ETV1 (Homo sapiens, UniProt P50549 1-477). In outline: as §1
The next test has as its target T4, ERF (Homo sapiens, UniProt P50548 1-548).
T4 sequence: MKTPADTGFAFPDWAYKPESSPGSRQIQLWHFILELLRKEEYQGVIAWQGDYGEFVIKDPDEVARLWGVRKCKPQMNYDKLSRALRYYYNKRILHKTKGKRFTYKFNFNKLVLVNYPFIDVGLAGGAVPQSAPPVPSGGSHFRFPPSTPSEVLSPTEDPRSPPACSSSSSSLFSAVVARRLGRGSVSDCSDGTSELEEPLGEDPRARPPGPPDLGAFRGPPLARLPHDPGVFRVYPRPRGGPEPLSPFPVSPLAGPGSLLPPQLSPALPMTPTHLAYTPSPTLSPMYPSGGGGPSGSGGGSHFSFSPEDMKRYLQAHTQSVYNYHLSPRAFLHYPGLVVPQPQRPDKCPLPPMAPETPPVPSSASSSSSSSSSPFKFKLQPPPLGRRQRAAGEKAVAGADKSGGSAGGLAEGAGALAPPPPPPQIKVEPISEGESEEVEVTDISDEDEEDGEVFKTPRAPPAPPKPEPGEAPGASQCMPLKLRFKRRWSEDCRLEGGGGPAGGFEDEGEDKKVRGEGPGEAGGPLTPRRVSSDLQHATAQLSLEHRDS
The method in brief: as §1

Another test addresses T5, ETV3L (Homo sapiens, UniProt Q6ZN32 1-361).
T5 sequence: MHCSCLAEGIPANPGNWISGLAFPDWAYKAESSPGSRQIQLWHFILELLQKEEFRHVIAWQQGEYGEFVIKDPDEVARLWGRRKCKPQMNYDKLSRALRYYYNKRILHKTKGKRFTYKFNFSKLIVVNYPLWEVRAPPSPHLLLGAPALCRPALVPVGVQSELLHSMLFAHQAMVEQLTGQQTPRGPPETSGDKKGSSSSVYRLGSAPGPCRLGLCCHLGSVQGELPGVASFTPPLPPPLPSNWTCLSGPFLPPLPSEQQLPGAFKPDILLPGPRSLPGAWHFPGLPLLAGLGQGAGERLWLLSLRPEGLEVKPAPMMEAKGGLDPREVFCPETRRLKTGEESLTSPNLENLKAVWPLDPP
In outline: as §1

The next test deals with T6, ETS2 (Homo sapiens, UniProt P15036 1-469).
T6 sequence: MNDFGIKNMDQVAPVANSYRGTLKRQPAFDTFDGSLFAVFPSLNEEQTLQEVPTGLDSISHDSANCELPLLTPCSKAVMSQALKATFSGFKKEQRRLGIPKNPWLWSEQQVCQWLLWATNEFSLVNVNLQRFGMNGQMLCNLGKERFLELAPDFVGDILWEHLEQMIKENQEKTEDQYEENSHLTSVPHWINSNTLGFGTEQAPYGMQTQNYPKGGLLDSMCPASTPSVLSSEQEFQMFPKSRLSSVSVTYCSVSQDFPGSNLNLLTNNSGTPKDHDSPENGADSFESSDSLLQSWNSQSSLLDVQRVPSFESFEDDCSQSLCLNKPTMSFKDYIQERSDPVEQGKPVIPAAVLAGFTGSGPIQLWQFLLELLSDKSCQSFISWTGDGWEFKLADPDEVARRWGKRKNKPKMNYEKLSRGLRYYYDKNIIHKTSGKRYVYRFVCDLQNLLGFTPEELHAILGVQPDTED
In outline: as §1

A further test deals with T7, ETV7 (Homo sapiens, UniProt Q9Y603 1-341).
T7 sequence: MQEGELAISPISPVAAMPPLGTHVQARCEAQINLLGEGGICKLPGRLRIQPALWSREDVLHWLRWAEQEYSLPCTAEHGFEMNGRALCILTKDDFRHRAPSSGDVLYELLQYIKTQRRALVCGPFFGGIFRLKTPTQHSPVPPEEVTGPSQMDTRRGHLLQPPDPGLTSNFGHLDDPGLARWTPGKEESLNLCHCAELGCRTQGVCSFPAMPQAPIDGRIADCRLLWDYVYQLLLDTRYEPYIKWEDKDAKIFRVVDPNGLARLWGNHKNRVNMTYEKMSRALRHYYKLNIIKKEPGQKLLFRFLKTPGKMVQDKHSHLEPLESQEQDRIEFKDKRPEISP
In outline: as §1

The next test addresses T8, ETV3 (Homo sapiens, UniProt P41162-2 1-143).
T8 sequence: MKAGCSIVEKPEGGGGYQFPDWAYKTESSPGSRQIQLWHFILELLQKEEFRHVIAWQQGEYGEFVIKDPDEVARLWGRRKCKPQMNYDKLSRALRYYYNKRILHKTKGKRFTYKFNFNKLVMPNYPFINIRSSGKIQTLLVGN
The method in brief: as §1

For the next test, the target named is ETV6 (Homo sapiens, UniProt P41212 1-452). In outline: as §1
Chain of ETV6 (P41212 whole entry): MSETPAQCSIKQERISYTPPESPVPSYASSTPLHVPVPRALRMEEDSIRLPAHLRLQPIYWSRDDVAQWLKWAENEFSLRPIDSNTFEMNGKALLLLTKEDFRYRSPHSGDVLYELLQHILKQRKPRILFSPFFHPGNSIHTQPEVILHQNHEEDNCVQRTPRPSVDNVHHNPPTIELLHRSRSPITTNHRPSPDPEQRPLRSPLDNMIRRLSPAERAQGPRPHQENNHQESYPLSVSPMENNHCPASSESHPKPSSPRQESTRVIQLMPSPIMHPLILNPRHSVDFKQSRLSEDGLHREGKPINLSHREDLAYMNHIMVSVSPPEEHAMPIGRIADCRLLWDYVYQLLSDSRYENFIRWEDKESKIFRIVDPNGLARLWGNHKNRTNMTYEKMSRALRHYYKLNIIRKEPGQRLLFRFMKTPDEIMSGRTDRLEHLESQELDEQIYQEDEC

Chain of ETV1 (P50549 whole entry): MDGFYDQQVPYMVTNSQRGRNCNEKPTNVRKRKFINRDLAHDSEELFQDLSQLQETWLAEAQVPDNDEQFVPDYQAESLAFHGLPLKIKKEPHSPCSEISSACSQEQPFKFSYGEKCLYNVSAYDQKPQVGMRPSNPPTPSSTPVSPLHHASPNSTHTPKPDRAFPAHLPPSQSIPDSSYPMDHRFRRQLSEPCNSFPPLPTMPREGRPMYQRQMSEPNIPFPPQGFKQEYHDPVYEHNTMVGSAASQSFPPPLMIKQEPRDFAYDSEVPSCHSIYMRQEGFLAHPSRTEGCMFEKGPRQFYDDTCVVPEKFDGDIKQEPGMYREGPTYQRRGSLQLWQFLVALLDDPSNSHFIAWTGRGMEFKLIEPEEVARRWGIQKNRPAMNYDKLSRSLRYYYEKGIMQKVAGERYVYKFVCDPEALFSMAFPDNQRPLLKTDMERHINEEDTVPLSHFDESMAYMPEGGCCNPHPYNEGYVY

As for TGTAAC, the binding signal in the test with ELK4 is 1.37 fold enrichment (6-mer frequency, TF over GST control); with ETV2, 1.21 fold enrichment (6-mer frequency, TF over GST control); in the test with ELF3 it was 1.22 fold enrichment (6-mer frequency, TF over GST control); in the test with ETV1, 1.28 fold enrichment (6-mer frequency, TF over GST control); with ERF, 1.23 fold enrichment (6-mer frequency, TF over GST control); in the test with ETV3L, 1.15 fold enrichment (6-mer frequency, TF over GST control). In addition, the binding signal is 1.32 fold enrichment (6-mer frequency, TF over GST control) with ETS2; 1.18 fold enrichment (6-mer frequency, TF over GST control) with ETV7; 1.24 fold enrichment (6-mer frequency, TF over GST control) with ETV3; 1.2 fold enrichment (6-mer frequency, TF over GST control) with ETV6.

Source of the values: article PMC7862700, “An all-to-all approach to the identification of sequence-specific readers for epigenetic DNA modifications on cytosine”.
